# Measured values as given in publication PMC5540273 (PLoS ONE, 2017).
# Key:
# Conditions in all cases: concentration: 1 μM,replicates: in singlicate; n = 1
# SNARK = tested on: T1, SNARK
# T1 construct: gene NUAK2
# SNRK = tested on: SNRK
# SRC = tested on: SRC
# SRMS = tested on: SRMS
# SRPK1 = tested on: SRPK1
# SRPK2 = tested on: SRPK2
# SRPK3 = tested on: SRPK3
# STK16 = tested on: STK16
# STK33 = tested on: STK33
# STK35 = tested on: STK35
# STK36 = tested on: STK36
# STK39 = tested on: STK39
# SYK = tested on: SYK
# SgK110 = tested on: SgK110
# TAK1 = tested on: T2, TAK1
# T2 construct: gene MAP3K7
# TAOK1 = tested on: TAOK1
# TAOK2 = tested on: TAOK2
# TAOK3 = tested on: TAOK3
# TBK1 = tested on: TBK1
# TEC = tested on: TEC
# 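Further: KINOMEscan kinase panel screen.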
Compound,%Inh (SNARK) [%],%Inh (SNRK) [%],%Inh (SRC) [%],%Inh (SRMS) [%],%Inh (SRPK1) [%],%Inh (SRPK2) [%],%Inh (SRPK3) [%],%Inh (STK16) [%],%Inh (STK33) [%],%Inh (STK35) [%],%Inh (STK36) [%],%Inh (STK39) [%],%Inh (SYK) [%],%Inh (SgK110) [%],%Inh (TAK1) [%],%Inh (TAOK1) [%],%Inh (TAOK2) [%],%Inh (TAOK3) [%],%Inh (TBK1) [%],%Inh (TEC) [%]
CCN(CC)CCCCNc1ncc2cc(-c3c(Cl)cccc3Cl)c(NC(=O)NC(C)(C)C)nc2n1,42,12,100,31,35,8,0,4,0,15,77,0,11,25,57,99.2,99.5,99.5,0,0
Cc1ccc(-n2nc(C(C)(C)C)cc2NC(=O)Nc2ccc(OCCN3CCOCC3)c3ccccc23)cc1 [GW839464],0,0,0,8,64,0,29,6,21,0,0,0,9,22,76,0,1,0,31,34
Cc1cc2cn[nH]c2cc1-c1cccc2c(N)c(C(N)=O)nnc12,62,11,17,35,49,14,34,0,0,0,0,47,20,0,69,83,37,39,47,94.9
CCN(CC)CCOc1ccc(Nc2ncc3cc(-c4c(Cl)cccc4Cl)c(=O)n(C)c3n2)cc1 [SB-601273],92.6,7,100,90.8,50,70,9,53,62,98.8,99.5,60,89,84,65,99.1,99.4,99.9,42,89
Cc1occc1-c1nc(N)c(OC[C@@H](N)Cc2c[nH]c3ccccc23)cc1-c1cc2c(C)n[nH]c2cn1 [GSK1660450],96.9,0,95.6,0,71,0,56,3,84,28,67,4,0,0,97.2,99.6,89,99.6,6,0
C=CC(=O)Nc1cc2c(Nc3ccc(F)c(Cl)c3)ncnc2cc1OCCCN1CCOCC1 [GW781483],0,14,71,0,4,32,,0,8,,,22,6,0,20,0,0,0,0,39
Cl.Cl.NC[C@H](Cc1ccc(C(F)(F)F)cc1)NC(=O)c1cc(Br)c(-c2ccnc3[nH]ccc23)s1 [GSK1487252],91.5,0,0,0,47,0,0,16,96.8,0,0,7,10,75,11,2,0,0,4,8
Cc1n[nH]c2ccc(-c3cc(OC[C@@H](N)Cc4ccccc4)cnc3-c3ccoc3)cc12.O=C(O)C(F)(F)F.O=C(O)C(F)(F)F [GSK507358],18,0,10,0,61,4,34,6,73,95.9,0,0,0,0,97.9,92.4,5,74,18,0
